# An excerpt weighted towards active compounds, which were near 2.9% of everything screened.
# Mcl1 Noxa PPI: Mcl-1/Noxa interaction inhibition; Q07820; TR-FRET Mcl-1/Noxa peptide binding, 2 h; inhibition, % at 21.7 µM; actives 1.5% (n = 220,000);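 active means compounds that cut the protein-peptide binding signal by more than 50% relative to plate controls in a single-dose test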;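 further: His-tagged Mcl-1 with rhodamine Noxa BH3 peptide and terbium anti-His antibody; 0% = Mcl-1 plus Noxa peptide wells and 100% = peptide-only wells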
# Hck Nef HTS: inhibitors of human Hck kinase activated by Nef. P08631. Recombinant Hck-YEEI plus Nef, Z-Lyte FRET kinase assay. inhibition, % at 20 µM. actives 0.68% (n = 220,000). AID 463187;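 active means Hck-Nef kinase inhibition above about 50%, limit read from the data; inactive means inhibition below that limit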;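 further: 0% = DMSO with Hck plus Nef and 100% = Hck alone without Nef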
# Target sequence (P08631 whole entry, looked up): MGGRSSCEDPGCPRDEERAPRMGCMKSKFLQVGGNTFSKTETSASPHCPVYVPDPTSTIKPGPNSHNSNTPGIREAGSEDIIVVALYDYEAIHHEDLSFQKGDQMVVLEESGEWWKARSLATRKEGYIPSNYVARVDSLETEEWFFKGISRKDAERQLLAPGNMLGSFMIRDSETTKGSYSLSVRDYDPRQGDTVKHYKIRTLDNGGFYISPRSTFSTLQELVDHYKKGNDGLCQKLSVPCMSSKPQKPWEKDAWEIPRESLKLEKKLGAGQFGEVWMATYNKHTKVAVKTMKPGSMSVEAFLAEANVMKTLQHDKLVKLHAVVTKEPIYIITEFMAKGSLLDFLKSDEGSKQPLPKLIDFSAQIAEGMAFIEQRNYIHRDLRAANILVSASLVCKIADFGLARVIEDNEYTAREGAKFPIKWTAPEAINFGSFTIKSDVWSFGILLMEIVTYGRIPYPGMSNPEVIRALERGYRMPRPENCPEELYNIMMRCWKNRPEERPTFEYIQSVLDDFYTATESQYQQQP
# Mcl1-Bid inh: disrupts binding of human Mcl-1 to Bid peptide; Q07820; TR-FRET Mcl-1/Bid-Dy647 peptide binding, 1536-well; inhibition, % at 21.7 µM; actives 0.97% (n = 220,000); AID 1021;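 active means compounds that cut the binding signal by more than half at the single screening dose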;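 further: His-tagged Mcl-1 with europium anti-His antibody binding Bid BH3 peptide; 0% = Mcl-1 plus peptide wells and 100% = peptide-only wells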
# Pf gametocyte: kills late stage P. falciparum gametocytes. AID 743093. P. falciparum stage V gametocytes, ATP luminescence, 24 h. inhibition, % at 10.9 µM. actives 0.065% (n = 150,000);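 active means inhibition above the mean plus 3 SD of compounds within the control limits, set per campaign, cut at about 38% in these data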;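 further: 0% = DMSO wells and 100% = medium only without gametocytes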
# 14-3-3 Bad PPI: disrupts binding of bovine 14-3-3 zeta to phospho-Bad peptide. inhibition, % at 21.7 µM. P63103. AID 781. TR-FRET 14-3-3zeta/Dy647-pBad peptide displacement, 1 h. actives 0.71% (n = 220,000);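 active means inhibition above about 70%, limit read from the data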;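 further: 0% = full 14-3-3 plus peptide FRET controls and 100% = background without 14-3-3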
# Bim-Mcl-1: disrupts Bim peptide binding to human Mcl-1 | Q07820 | Bead-based flow cytometry, Bim peptide-Mcl-1 binding | inhibition, % at 10 µM | actives 0.1% (n = 190,000); in the data active means inhibition above about 40%;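 further: 0% = no compound tracer wells and 100% = peptide blocker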
# * = called active by the depositor; . = not tested or not shown; [ ] = another dose, or the depositor's remark.
SMILES,Mcl1 Noxa PPI,Hck Nef HTS,Mcl1-Bid inh,Pf gametocyte,14-3-3 Bad PPI,Bim-Mcl-1
O=C(NCCO)c1ccc(Cl)c(Cl)c1,13,-1,-7,-7,-1,0
CCn1c2ccccc2c2cc(/C(C)=N/O)ccc21,14,1,5,-3,-12,-3
CCOC(=O)C1CCCCN1Cc1ccccc1C(F)(F)F (centres undefined),31,-3,40,15,80*,18
O=C(Nc1ccc(OC(F)F)c(Cl)c1)Nc1ccc2c(c1)OCO2,21,-1,1,19,5,-5
Cc1cc(C)cc(C(=O)OCC(=O)NCC(F)(F)F)c1,50,1,-7,19,12,-4
O=C(Nc1ccc2nc(-c3ccco3)c(-c3ccco3)nc2c1)N1CCCCCC1,105*,47,59*,.,35,16
CCCn1nc(NC(=O)c2cccs2)c2cc3ccccc3nc21,15,14,18,14,77*[fluorescence artefact?],0
CC(C)(Oc1ccc(CCNC(=O)c2ccc(-c3ccc(Cl)cc3)o2)cc1)C(=O)O,1,5,-15,21,1,-1
S=C(NC1CCCC1)N1CCN(c2ncccn2)CC1,4,20,-43,12,-8,4
CCOC(=O)N1CCN(Cc2ccccc2F)CC1,.,0,31,.,54,-3
C=CCSc1cc(C)nc2c(-c3ccccc3)c(C)nn12,-18,13,-23,-13,-4,.
CCS(=O)(=O)N1CCCC(C(=O)NC2CCCC2)C1 (centres undefined),3,1,-13,.,89*,-1
COc1cc(/C=N/NC(=O)C(Cc2c[nH]c3ccccc23)NC(=O)OCC(C)C)cc([N+](=O)[O-])c1O (centres undefined),52*,0,-41,9,2,-2
COc1ccc(N2CCC(CNC(=O)Nc3cccc(OC)c3)C2)cc1 (centres undefined),89*,0,-100,8,.,-1
Cc1ccc(NCC(=O)N=Nc2c(O)[nH]c3ccc([N+](=O)[O-])cc23)cc1,33,23,-24,-33,-7,.
CC(C)n1c(Nn2cnnc2)nc2ccccc21,103*,0,-46,.,-8,2
O=C(Nc1ccc2oc(=O)ccc2c1)c1cc([N+](=O)[O-])ccc1N1CCOCC1,-2,17,-20,-35,-10,-1
Cc1oc2c(O)c(O)ccc2c(=O)c1-c1ccc(Cl)cc1,.,.,.,-6,.,.
CCCn1nc(NC(=O)C2CCCO2)c2cc3cc(C)ccc3nc21 (centres undefined),13,40,-12,-11,-5,0
Cc1c(C)c2cc(Cl)c(O)c(CN3CCCC(C)C3)c2oc1=O (centres undefined),-6,81*,-20,-28,3,1
Cc1ccc(S(=O)(=O)c2c(N)n(NC(=O)C3CC3)c3nc4ccccc4nc23)cc1,8,73*,17,1,-2,0
Clc1ccc(Nc2nc(-c3ccncc3)cs2)cc1,.,-2,.,.,.,.
COc1cccc(OC)c1OCCCCn1cnc2ccccc2c1=O,3,18,51*,16,43,-3
Cc1ccccc1CNC(=O)c1ccccc1,-3,0,-9,.,6,3
CC(C)(C)c1ccc(C(=O)Nc2ccc(Cl)cc2)cc1,-12,0,-19,11,1,-2
SMILES,Mcl1 Noxa PPI,Hck Nef HTS,Mcl1-Bid inh,Pf gametocyte,14-3-3 Bad PPI,Bim-Mcl-1
Cn1c(=O)c2c(nc(N/N=C/c3ccc(OC(=O)c4ccco4)cc3)n2Cc2ccc(F)cc2)n(C)c1=O,48,3,59*,.,53,-10
CS(=O)(=O)N1CCCC(C(=O)NCCc2ccc(Cl)cc2)C1 (centres undefined),18,0,-32,.,-3,-4
Nc1nc2c(c(=O)[nH]1)C(c1cccc3ccccc13)C1=C(N2)c2ccccc2C1=O (centres undefined),94*,26,14,-5,4,4
Cc1ccccc1N/C(SCc1cccc(Br)c1)=C(/C#N)C(N)=O,16,4,12,.,71*[fluorescence artefact?],-11
Cc1ccc2cc(CN(CCCN3CCOCC3)C(=O)NC3CCCCC3)c(=O)[nH]c2c1C,6,3,-46,22,0,0
C=CCn1c(=O)c2c(nc3n2CC(C)CN3c2cccc(OC)c2)n(C)c1=O (centres undefined),-5,1,-13,.,2,8
CC(=O)Nc1cc([N+](=O)[O-])ccc1N1CCOCC1,-11,5,-21,-13,42,1
CC(=O)N1CCN(Cc2nc3cc(NS(C)(=O)=O)ccc3n2C)CC1,1,6,-1,.,6,-1
c1ccc(-c2nnnn2CCOCCn2nnnc2-c2ccccc2)cc1,5,1,-10,7,-7,0
CN(C)[C@@H]1C(=O)C(C(=O)NCN2CCCC2)=C(O)[C@@]2(O)C(=O)C3=C(O)c4c(O)cccc4[C@@](C)(O)C3CC12 (some centres undefined),103*,15,87*,.,85*,22
CCOc1ccc(NC(=O)Nc2nnc(CC(=O)NCc3ccccc3)s2)cc1,-2,24,-20,-6,0,-2
CCOC(=O)C1=C(CP(=O)(c2ccccc2)c2ccccc2)NC(=O)NC1c1ccc(OC)cc1 (centres undefined),4,3,-3,7,8,74*
Cc1ccsc1/C=C/C1=Cc2c(sc(NC(=O)CSc3n[nH]c(N)n3)c2C#N)C(C)(C)C1,89*,34,-25,.,-1,3
CC(C(=O)Nc1ccc2c(c1)OCCO2)N(C)Cc1c(F)cccc1Cl (centres undefined),5,4,-38,6,97*,1
Cc1cc(C)c(S(=O)(=O)N(C)CC(=O)NCc2ccccn2)c(C)c1,-14,19,-22,.,-14,3
COc1ccc(CCN=C(N)NS(=O)(=O)c2ccc(C)cc2)cc1OC,55*,17,0,-3,-3,0
COc1ccc(-c2nc(=S)c3c([nH]2)Oc2ccc(C)cc2C3)cc1O,66*,2,-28,7,13,-4
COc1ccc(-c2[nH]ncc2CN2CCN(Cc3cccs3)CC2)c(F)c1,11,23,-13,.,-4,-3
O=C(CCN1CCN(CCO)CC1)Nc1cccc(Br)c1,2,15,-4,-8,-6,.
Cc1ccc(C)c(-n2c(Cc3cc(=O)[nH]c(=O)[nH]3)nnc2SCC(=O)NCC2CCCO2)c1 (centres undefined),15,1,-9,.,4,-5
Cc1ccc(S(=O)(=O)N2CCN(Cc3ccccn3)CC2)cc1,28,27,20,.,43,2
CCCc1cc(=O)oc2cc(C)c(CN3CCCC3)c(O)c12,36,2,-40,.,1,-1
Cc1cccc(CSCCNC(=S)Nc2ccccc2)c1,10,3,-7,.,-8,-2
COc1cc(C2Nc3cccc4cccc(c34)N2)cc(OC)c1O,100*,1,10,.,-12,12

# Bioassay records from PubChem BioAssay.
